Data taken from the supplement of paper PMC10849652.
Of roughly 8,800 targets only a part is listed; those with a hit were picked by preference. About 0.5% of all pairs of compound and target were hits. Values without a mark were called inactive.

Assays:
Experiment in all cases: log2 fold change, soluble protein after heating vs DMSO (PISA); higher = thermal stabilisation; K562 lysate, 10 uM; active = over 0.2 and 3.5 SD of the protein, either way, in both replicates (recomputed)
lapatinib = compound: CS(=O)(=O)CCNCc1ccc(-c2ccc3ncnc(Nc4ccc(OCc5cccc(F)c5)c(Cl)c4)c3c2)o1 [lapatinib]
Summary of the method: (§1)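 Values give the log-two fold change in thermal stability against solvent controls, from duplicates. Crude K562 extract at 1 mg/mL protein, made by dounce homogenisation in PBS pH 7.4 with 1 mM MgCl2, was treated with 10 μM compound for 30 min. After 3 min heating across 48°C-58°C, aliquots were pooled, adjusted to 0.5% NP-40 at 4°C and centrifuged at 21,000xg for 90 min. The supernatant was measured by TMTpro 16plex LC-MS/MS with channel sums equalised.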

pictilisib = compound: CS(=O)(=O)N1CCN(Cc2cc3nc(-c4cccc5[nH]ncc45)nc(N4CCOCC4)c3s2)CC1 [pictilisib]
Summary of the method: as §1

crizotinib = compound: C[C@@H](Oc1cc(-c2cnn(C3CCNCC3)c2)cnc1N)c1c(Cl)ccc(F)c1Cl [crizotinib]
Summary of the method: as §1

[1] = compound: C[C@H](C1=CC=C(C=C1)C(=O)NC2=C3C=CNC3=NC=C2)N
Summary of the method: as §1

duvelisib = compound: C[C@H](Nc1ncnc2nc[nH]c12)c1cc2cccc(Cl)c2c(=O)n1-c1ccccc1 [duvelisib]
Summary of the method: as §1

gandotinib = compound: Cc1cc(Nc2cc(CN3CCOCC3)c3nc(C)c(Cc4ccc(Cl)cc4F)n3n2)n[nH]1 [gandotinib]
Summary of the method: as §1

tozasertib = compound: Cc1cc(Nc2cc(N3CCN(C)CC3)nc(Sc3ccc(NC(=O)C4CC4)cc3)n2)n[nH]1 [tozasertib]
Summary of the method: as §1

doramapimod = compound: Cc1ccc(-n2nc(C(C)(C)C)cc2NC(=O)Nc2ccc(OCCN3CCOCC3)c3ccccc23)cc1 [doramapimod]
Summary of the method: as §1

bafetinib = compound: Cc1ccc(NC(=O)c2ccc(CN3CC[C@H](N(C)C)C3)c(C(F)(F)F)c2)cc1Nc1nccc(-c2cncnc2)n1 [bafetinib]
Summary of the method: as §1

[2] = compound: Cc1cccc(CC(=O)N2CCc3c2ccc(-c2cn(C)c4ncnc(N)c24)c3F)n1
Summary of the method: as §1

nilotinib = compound: Cc1cn(-c2cc(NC(=O)c3ccc(C)c(Nc4nccc(-c5cccnc5)n4)c3)cc(C(F)(F)F)c2)cn1 [nilotinib]
Summary of the method: as §1

[3] = compound: Cc1nc(Nc2n[nH]c3c2CN(C(=O)N[C@H](CN(C)C)c2ccccc2)C3(C)C)c2sccc2n1
Summary of the method: as §1

dasatinib = compound: Cc1nc(Nc2ncc(C(=O)Nc3c(C)cccc3Cl)s2)cc(N2CCN(CCO)CC2)n1 [dasatinib]
Summary of the method: as §1

[4] = compound: Cc1ncc(-c2ccnc(Nc3ccc(S(C)(=O)=O)cc3)n2)n1C(C)C
Summary of the method: as §1

[5] = compound: Cn1cc(-c2ccc3c(c2)CCN3C(=O)Cc2cccc(C(F)(F)F)c2)c2c(N)ncnc21
Summary of the method: as §1

quisinostat = compound: Cn1cc(CNCC2CCN(c3ncc(C(=O)NO)cn3)CC2)c2ccccc21 [quisinostat]
Summary of the method: as §1

tipifarnib = compound: Cn1cncc1[C@@](N)(c1ccc(Cl)cc1)c1ccc2c(c1)c(-c1cccc(Cl)c1)cc(=O)n2C [tipifarnib]
Summary of the method: as §1

[6] = compound: NC(=O)Nc1cc(-c2cccc(F)c2)sc1C(=O)N[C@H]1CCCNC1
Summary of the method: as §1

[7] = compound: NC(=O)c1cnc(N[C@@H]2CCCC[C@@H]2N)nc1Nc1cccc(-n2nccn2)c1
Summary of the method: as §1

[8] = compound: NC1(c2ccc(-c3nc4ccn5c(=O)[nH]nc5c4cc3-c3ccccc3)cc2)CCC1
Summary of the method: as §1

Chain of UniProt P43897 (P43897 whole entry, looked up): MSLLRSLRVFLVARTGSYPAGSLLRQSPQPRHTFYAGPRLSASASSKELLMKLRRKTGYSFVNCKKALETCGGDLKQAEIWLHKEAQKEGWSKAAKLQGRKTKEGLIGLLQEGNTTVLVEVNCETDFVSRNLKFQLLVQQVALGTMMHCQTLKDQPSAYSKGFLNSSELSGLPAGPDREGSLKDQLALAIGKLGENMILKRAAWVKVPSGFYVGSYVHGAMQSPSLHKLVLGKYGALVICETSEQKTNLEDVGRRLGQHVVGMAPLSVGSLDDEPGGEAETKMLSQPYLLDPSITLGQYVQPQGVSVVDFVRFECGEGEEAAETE
Chain of UniProt Q12788 (Q12788 whole entry, looked up): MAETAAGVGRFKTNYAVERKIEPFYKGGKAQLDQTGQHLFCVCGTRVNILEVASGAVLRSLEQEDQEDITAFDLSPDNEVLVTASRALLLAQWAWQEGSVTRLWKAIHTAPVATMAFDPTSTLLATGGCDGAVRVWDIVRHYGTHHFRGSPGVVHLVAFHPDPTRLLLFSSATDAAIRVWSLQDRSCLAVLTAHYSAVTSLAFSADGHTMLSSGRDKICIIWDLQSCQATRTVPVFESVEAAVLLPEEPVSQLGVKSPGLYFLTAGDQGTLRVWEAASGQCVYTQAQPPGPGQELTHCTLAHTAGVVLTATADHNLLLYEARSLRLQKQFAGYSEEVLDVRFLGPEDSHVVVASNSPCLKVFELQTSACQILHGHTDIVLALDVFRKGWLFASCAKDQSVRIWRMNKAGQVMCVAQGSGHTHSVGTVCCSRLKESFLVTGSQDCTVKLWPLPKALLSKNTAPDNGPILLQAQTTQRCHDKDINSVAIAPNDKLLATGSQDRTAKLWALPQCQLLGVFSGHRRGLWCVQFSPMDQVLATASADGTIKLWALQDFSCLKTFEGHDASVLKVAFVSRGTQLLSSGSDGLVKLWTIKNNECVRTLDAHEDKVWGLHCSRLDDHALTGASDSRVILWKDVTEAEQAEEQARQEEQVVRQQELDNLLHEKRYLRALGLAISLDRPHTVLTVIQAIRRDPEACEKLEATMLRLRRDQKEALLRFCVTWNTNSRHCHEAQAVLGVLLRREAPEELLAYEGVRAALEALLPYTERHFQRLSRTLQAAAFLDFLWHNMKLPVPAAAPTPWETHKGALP
Chain of UniProt P04183 (P04183 whole entry, looked up): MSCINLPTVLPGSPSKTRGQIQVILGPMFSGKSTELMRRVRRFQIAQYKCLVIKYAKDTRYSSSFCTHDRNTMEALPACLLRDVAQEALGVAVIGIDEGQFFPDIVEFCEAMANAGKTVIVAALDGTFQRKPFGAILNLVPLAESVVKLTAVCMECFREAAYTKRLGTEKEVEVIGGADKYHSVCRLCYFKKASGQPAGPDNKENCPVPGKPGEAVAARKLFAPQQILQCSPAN
Chain of UniProt O43156 (O43156 whole entry, looked up): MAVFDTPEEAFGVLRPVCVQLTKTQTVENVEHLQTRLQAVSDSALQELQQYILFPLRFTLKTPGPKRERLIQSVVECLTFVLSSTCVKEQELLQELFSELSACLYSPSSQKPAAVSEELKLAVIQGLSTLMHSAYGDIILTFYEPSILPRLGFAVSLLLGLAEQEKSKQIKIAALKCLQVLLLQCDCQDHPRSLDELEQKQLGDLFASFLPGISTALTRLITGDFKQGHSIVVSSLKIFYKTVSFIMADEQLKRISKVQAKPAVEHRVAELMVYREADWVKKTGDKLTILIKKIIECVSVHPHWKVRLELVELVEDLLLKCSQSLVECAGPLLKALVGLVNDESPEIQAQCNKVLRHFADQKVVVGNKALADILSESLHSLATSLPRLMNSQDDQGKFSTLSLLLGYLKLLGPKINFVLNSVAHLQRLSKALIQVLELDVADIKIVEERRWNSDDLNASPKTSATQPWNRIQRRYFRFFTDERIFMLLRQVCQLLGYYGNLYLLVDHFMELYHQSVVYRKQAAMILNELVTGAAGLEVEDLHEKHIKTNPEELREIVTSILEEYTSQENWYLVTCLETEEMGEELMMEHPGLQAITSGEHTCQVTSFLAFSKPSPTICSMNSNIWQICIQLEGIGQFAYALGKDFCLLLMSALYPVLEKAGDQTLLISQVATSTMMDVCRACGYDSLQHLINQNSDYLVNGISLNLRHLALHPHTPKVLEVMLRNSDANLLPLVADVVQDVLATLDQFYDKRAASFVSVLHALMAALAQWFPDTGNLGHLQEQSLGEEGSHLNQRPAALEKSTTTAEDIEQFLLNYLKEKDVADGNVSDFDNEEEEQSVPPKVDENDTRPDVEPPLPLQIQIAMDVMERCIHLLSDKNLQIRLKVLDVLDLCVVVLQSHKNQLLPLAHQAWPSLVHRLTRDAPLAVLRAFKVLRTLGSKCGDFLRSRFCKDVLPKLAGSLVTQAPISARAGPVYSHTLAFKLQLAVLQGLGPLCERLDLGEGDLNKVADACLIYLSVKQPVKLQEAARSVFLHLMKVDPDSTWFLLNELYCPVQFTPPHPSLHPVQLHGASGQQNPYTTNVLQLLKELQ
Chain of UniProt Q13885 (Q13885 whole entry, looked up): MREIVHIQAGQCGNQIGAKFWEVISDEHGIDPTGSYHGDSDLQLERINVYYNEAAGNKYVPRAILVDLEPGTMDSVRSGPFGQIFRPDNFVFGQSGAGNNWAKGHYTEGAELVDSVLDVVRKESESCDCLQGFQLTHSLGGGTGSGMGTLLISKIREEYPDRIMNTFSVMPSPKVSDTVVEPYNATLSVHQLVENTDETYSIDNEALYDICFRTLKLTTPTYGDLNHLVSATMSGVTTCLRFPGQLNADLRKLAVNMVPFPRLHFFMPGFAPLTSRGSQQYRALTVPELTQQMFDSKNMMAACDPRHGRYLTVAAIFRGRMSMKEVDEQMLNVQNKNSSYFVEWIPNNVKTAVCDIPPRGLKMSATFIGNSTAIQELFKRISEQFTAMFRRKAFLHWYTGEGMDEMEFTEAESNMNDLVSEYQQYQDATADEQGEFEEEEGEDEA
Chain of UniProt Q01085 (Q01085 whole entry, looked up): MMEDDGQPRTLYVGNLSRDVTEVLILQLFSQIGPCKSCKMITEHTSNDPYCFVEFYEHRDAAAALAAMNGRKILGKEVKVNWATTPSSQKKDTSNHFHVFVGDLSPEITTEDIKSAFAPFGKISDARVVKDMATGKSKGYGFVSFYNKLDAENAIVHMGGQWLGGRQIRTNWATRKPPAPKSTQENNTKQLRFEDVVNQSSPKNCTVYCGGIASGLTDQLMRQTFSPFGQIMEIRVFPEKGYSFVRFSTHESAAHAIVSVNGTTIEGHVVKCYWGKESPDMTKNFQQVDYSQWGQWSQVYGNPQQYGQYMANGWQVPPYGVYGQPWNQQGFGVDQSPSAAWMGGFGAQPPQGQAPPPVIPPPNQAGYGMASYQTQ
Chain of UniProt P68366 (P68366 whole entry, looked up): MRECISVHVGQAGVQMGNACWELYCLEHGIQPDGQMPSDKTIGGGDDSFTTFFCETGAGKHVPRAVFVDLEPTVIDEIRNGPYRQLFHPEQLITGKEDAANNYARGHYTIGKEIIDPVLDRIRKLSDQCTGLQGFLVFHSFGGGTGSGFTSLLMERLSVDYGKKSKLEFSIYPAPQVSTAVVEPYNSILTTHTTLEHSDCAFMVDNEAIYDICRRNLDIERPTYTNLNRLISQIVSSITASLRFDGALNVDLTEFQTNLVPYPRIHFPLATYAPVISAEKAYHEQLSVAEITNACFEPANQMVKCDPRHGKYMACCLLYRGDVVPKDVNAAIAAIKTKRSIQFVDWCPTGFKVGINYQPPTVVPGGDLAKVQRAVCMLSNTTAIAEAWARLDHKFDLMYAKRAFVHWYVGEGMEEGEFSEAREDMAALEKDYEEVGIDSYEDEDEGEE
Chain of UniProt P21580 (P21580 whole entry, looked up): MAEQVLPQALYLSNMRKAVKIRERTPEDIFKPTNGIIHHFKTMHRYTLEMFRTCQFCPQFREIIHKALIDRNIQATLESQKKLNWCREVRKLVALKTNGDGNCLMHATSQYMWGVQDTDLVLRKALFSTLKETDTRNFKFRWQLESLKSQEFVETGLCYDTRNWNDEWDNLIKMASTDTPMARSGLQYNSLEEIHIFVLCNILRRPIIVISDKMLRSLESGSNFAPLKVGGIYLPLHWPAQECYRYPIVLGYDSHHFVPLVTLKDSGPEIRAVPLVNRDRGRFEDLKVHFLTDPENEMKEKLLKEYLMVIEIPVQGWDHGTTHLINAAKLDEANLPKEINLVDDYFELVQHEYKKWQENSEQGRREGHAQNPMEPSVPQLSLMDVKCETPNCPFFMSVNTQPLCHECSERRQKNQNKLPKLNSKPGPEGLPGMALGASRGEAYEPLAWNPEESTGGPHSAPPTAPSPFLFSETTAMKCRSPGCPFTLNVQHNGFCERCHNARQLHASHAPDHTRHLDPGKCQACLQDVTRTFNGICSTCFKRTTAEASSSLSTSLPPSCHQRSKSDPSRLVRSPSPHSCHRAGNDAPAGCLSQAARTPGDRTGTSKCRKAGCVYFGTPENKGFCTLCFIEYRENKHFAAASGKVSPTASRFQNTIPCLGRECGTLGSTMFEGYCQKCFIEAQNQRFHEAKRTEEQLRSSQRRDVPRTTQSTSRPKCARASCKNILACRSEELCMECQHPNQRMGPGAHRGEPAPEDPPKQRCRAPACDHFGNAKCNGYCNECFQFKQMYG
Chain of UniProt O60701 (O60701 whole entry, looked up): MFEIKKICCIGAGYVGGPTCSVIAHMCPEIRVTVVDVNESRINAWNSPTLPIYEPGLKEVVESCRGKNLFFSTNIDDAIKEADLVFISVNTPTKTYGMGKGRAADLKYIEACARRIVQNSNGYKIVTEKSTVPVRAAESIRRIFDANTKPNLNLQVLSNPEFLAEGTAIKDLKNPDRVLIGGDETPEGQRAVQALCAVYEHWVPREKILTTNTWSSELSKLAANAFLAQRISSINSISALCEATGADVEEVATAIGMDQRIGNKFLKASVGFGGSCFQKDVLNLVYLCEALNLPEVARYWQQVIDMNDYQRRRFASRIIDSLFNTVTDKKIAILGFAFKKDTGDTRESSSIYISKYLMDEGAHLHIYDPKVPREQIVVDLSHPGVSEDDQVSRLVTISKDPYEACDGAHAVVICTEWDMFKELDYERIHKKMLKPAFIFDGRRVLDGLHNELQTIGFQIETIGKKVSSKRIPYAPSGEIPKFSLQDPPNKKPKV

Target	log2 fold change (lapatinib)	log2 fold change (pictilisib)	log2 fold change (crizotinib)	log2 fold change [1]	log2 fold change (duvelisib)	log2 fold change (gandotinib)	log2 fold change (tozasertib)	log2 fold change (doramapimod)	log2 fold change (bafetinib)	log2 fold change [2]	log2 fold change (nilotinib)	log2 fold change [3]	log2 fold change (dasatinib)	log2 fold change [4]	log2 fold change [5]	log2 fold change (quisinostat)	log2 fold change (tipifarnib)	log2 fold change [6]	log2 fold change [7]	log2 fold change [8]
UBP1 (UniProt Q9NZI7)	0.049	-0.004	-0.202	0.206	-0.025	-0.01	-0.043	0.15	-0.029	-0.124	-0.019	-0.039	0.008	0.05	0.002	-0.125	-0.084	0.01	0.008	-0.058
UGDH (UniProt O60701)	0.009	-0.021	-0.015	0.037	-0.063	-0.067	-0.073	-0.053	-0.019	-0.022	0.008	-0.012	0.217 (active)	0.009	-0.034	0.019	0.007	0.039	-0.01	0.006
TUBB2A (UniProt Q13885)	0.009	0.011	-0.049	-0.016	-0.012	0.028	-0.011	0.004	0.026	-0.005	-0.005	-0.002	-0.049	-0.02	-0.001	-0.035	0.009	0.043	0.003	0.007
TBK1 (UniProt Q9UHD2)	0.042	0.054	0.469 (active)	-0.059	-0.046	0.342	0.314	-0.024	0.007	-0.044	-0.003	0.618 (active)	0.029	0.125	0.251	-0.097	-0.026	0.209	0.032	-0.074
TK1 (UniProt P04183)	-0.006	0.022	0.022	-0.133	0.023	0.062	0	0	0.009	0.021	-0.009	0.002	0.004	0.003	-0.009	-0.03	0.015	-0.005	-0.043	-0.003
TUBA4A (UniProt P68366)	-0.02	0.012	-0.048	-0.066	0.034	0.121	0.011	0.045	-0.028	0.035	0.036	-0.024	-0.09	-0.009	0.02	-0.024	-0.012	0.034	0.022	-0.003
TTI1 (UniProt O43156)	-0.011	-0.044	-0.11	-0.075	-0.005	-0.113	0.028	0.045	-0.016	0.056	-0.007	0.004	0.005	0.001	0.016	-0.047	-0.015	-0.003	0.01	-0.001
TNFAIP3 (UniProt P21580)	-0.032	0.052	-0.013	0.032	0.038	-0.075	0.744	0.084	-0.02	-0.023	0.038	-0.01	-0.002	-0.04	0.033	0.008	-0.068	0.025	0.01	0.003
THOC5 (UniProt Q13769)	-0.036	-0.007	-0.011	-0.024	-0.009	-0.021	-0.01	0.02	-0.009	0.035	-0.035	0.006	-0.014	-0.036	0.029	-0.006	-0.019	0.021	0.009	-0.01
UBE3B (UniProt Q7Z3V4)	-0.019	0.025	-0.027	-0.174	0.136	-0.17	-0.005	0.083	-0.082	0.203	0.041	-0.006	0.055	-0.011	0.053	-0.077	-0.102	0.041	0.14	-0.026
TSFM (UniProt P43897)	0.003	-0.007	-0.056	0.012	0.025	-0.122	0.047	0.06	-0.026	-0.034	-0.013	0.021	-0.034	-0.028	0.017	-0.016	0.002	0.002	0.037	-0.026
UBR3 isoform 4 (UniProt Q6ZT12)	-0.003	0.01	-0.092	-0.006	-0.003	-0.046	0.06	0.015	-0.042	0.05	0.003	-0.033	-0.026	-0.005	0.014	-0.069	-0.009	0.036	-0.032	-0.039
TTC38 (UniProt Q5R3I4)	-0.034	-0.029	0.031	0.213	-0.022	-0.116	-0.011	0.301 (active)	0.065	-0.186	0.02	0.016	0.029	0.059	-0.003	0.293 (active)	0.026	-0.036	0.015	0.029
TIAL1 isoform 2 (UniProt Q01085)	-0.013	-0.063	0.038	-0.024	-0.014	0.054	0.011	0.007	0	0.001	-0.603 (active)	-0.013	0.025	-0.015	0.028	0.039	-0.037	-0.016	0.004	0.033
TBL3 (UniProt Q12788)	-0.022	-0.027	-0.017	-0.028	-0.009	-0.05	-0.008	-0.024	-0.019	0.04	-0.009	0.025	-0.013	0.016	0.011	-0.046	0.008	0.056	-0.032	-0.052
